HT1080 IDH1KD tx = qHTS for induction of synthetic lethality in tumor cells producing 2HG: qHTS for the HT-1080-IDH1KD cell line | HT-1080 IDH1 knockdown viability, ATP luminescence, 48 h | Potency, µM (titrated, usually from 46.1 µM), inactives show at the highest dose activity, negative = toxicity, usual class: cytotoxic | 360,000 compounds, 2% hits | AID 686971, 2013;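 further: 0% = DMSO wells and -100% = cell-free medium wells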
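Knockdown cells (IDH1KD HT-1080) received compounds 2 h after plating at 750 cells/well and were kept 48 h at 37 °C in 5% FBS RPMI. A CellTiter-Glo luminescence read gave % activity for curve fitting.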
HT1080-NT tox = qHTS for induction of synthetic lethality in tumor cells producing 2HG: qHTS for the HT-1080-NT fibrosarcoma cell line | 360,000 compounds, 1.6% hits | Potency, µM (doses to about 46.1 µM), without a hit: at the highest dose activity, negative = less viability, usual class: cytotoxic | HT-1080-NT fibrosarcoma viability, CellTiter-Glo ATP luminescence, 48 h | AID 686970, 2013;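 further: NT is the 2HG producing partner of a matched IDH1 knockdown line; 0% = DMSO-treated cells and -100% = media-only wells without cells; nearly all actives have a fitted effect of over 55% in size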
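Viability by CellTiter-Glo luminescence after 48 h compound exposure at 37C of HT-1080-NT cells (750/well, RPMI, 5% FBS). % activity scaled between DMSO wells and medium-only wells, then curve-fitted and categorized by curve class.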
KB-V1 MDR tox = qHTS assay for MDR1-selective chemotherapeutics: Primary screen using the drug-selected MDR subline cells KB-V1 | KB-V1 MDR cells viability, CellTiter-Glo, 72 h | AID 1347076, 2019 | Potency, µM (titrated, usually from 46.1 µM), hits mostly cytotoxic | 400,000 compounds, 3.4% hits; further: nearly all actives have a fitted effect of over 60% in size
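Following 72 h at 37 degrees C with compound, KB-V1 cell viability was read by CellTiter-Glo luminescence, medium being phenol-red-free DMEM plus 10% FBS; concentration-response parameters came from normalized, curve-fitted qHTS data.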
KB-3-1 tox = qHTS assay for MDR1-selective chemotherapeutics: Primary screen using the parental adenocarcinoma cell KB-3-1 | KB-3-1 viability, CellTiter-Glo ATP luminescence, 72 h | Potency, µM (doses to about 46.1 µM), actives largely listed as cytotoxic | 400,000 compounds, 1.4% hits; further: nearly all actives have a fitted effect of over 60% in size
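KB-3-1 cells, DMEM (no phenol red) + 10% FBS; compound by pin transfer, 72 h, 37 °C. Readout: CellTiter-Glo luminescence after 10 min. Data normalized, curve-fitted.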
* hit, by the source's call; i = inactive; ? = inconclusive; · = no result given; ! = not active in a repeat. Shown are actives, neighbours in structure and some others; about 5.7% of the full set was active somewhere. The call rests on the fitted dose curve; in most records, active means well fitted curve in the direction sought with a large enough effect; inconclusive means small, poorly fitted or top-dose-only effect, or another doubt; inactive means no such curve, though single readings can be large; an effect the other way counts as inactive or inconclusive. Unless noted, on the % scale 0 is the no-effect control and ±100 the full control effect; potency means the concentration at half of the fitted maximal effect.

SMILES	HT1080 IDH1KD tx	HT1080-NT tox	KB-V1 MDR tox	KB-3-1 tox
COC(=O)c1c(NC(=O)c2cc(=O)c3ccc(C)c(C)c3o2)sc2c1CCCC2	·	·	i	i
O=C(COC(=O)c1cc([N+](=O)[O-])ccc1NCCO)c1ccccc1	1%	-7%	21µM*	?
CS(=O)(=O)c1ccccc1NC(=O)COc1ccccc1C(=O)Nc1ccccc1	11%	8%	·	·
CCOC(=O)c1sc(N2C(=O)c3oc4ccc(F)cc4c(=O)c3C2c2ccc(O)cc2)nc1C (stereo unspecified)	·	·	i	i
CCOc1ccc(C(=O)OCC(=O)N(Cc2ccccc2)Cc2ccccc2)cc1OC	-9%	-12%	23µM*	i
Cc1ccc(S(=O)(=O)NCCSc2nnnn2-c2ccc(Cl)c(C(=O)O)c2)cc1	·	·	?	i
CCOc1ccc(CCNC(=O)c2cccc(S(=O)(=O)N3CCCCC3)c2)cc1OCC	-28%	-11%	6.5µM*	?
CCCCc1ccc(NC(=S)Nc2ccc(Cl)c(S(=O)(=O)N(C)C)c2)cc1	21µM*	?	23µM*	?
O=C(CCSc1ccccc1)Nc1nc2c(s1)CCCC2	?	-11%	26µM*	i
CCOc1ccc(C(=O)N2CCC(C(=O)c3ccc4c(c3)OCCO4)CC2)cc1	-5%	0%	4.1µM*	i
Cc1cccc(-c2ccc3ncnc(NCc4cccs4)c3c2)c1	·	·	i	13µM*
CCN1CCN(CC(=O)N2N=C(c3cccs3)CC2c2ccc(OC)c(OC)c2)C(=O)C1=O (stereo unspecified)	-3%	15%	i	i
CCOC(=O)C1(Cc2cccc(OC)c2)CCN(Cc2ccccc2OC)CC1	?	?	?	i
Cc1cccc(-c2nsc(SCC(=O)NCc3ccc4c(c3)OCO4)n2)c1	0%	-11%	i	i
Cc1ccc2nc(C)c3c(c2c1)OC(C(C)(Cl)Br)C3 (stereo unspecified)	-28%	?	?	i
COc1cccc(-c2csc(N3CCN(C(=O)Nc4ccccc4Cl)CC3)n2)c1	1%	4%	i	i
CC(C)(C)OC(=O)[C@H](Cc1ccccc1)NC(=O)c1[nH]cnc1C(=O)Nc1ccccc1F	?	-22%	21µM*	?
O=C(c1ccc(CS(=O)c2cccc(Cl)c2)o1)N1CCOCC1 (stereo unspecified)	2%	0%	i	i
COC(=O)c1c(NC(=O)c2ccccc2N(C)S(=O)(=O)c2ccccc2)sc2c1CCCC2	?	?	6.5µM*	4.6µM*
Nc1[nH]c(N=NC(=O)c2ccccc2O)c2ccccc12	-26%	-5%	21µM*	?
O=C(Nc1ccc(O)cc1)c1ccc(NC(=O)c2cccs2)cc1	23µM*	9.2µM*	i	18µM*
O=C(NCc1cccnc1)C1c2ccccc2C(=O)N1C1CCCCCC1 (stereo unspecified)	4%	12%	18µM*	i
Cc1nn(C)c(C)c1N1C(=O)c2cccc3c(N)ccc(c23)C1=O	5%	10%	i	i
Cc1nc2sc(C(=O)O)c(N)c2c2c1COC(C)(C)C2	13%	9%	i	i
O=C(C=Cc1ccc2c(c1)OCO2)c1ccccc1	16µM*	?	i	i
SMILES	HT1080 IDH1KD tx	HT1080-NT tox	KB-V1 MDR tox	KB-3-1 tox
CCOc1ccc(S(=O)(=O)Nc2cc(OC)ccc2OC)cc1	?	0.18µM*	0.41µM*	0.1µM*
COc1cccc(-c2cc3nc(-c4ccccc4)cc(=O)n3[nH]2)c1	1.3µM*	1.5µM*	4.6µM*	5.8µM*
CN1C(=O)Cc2cc(S(=O)(=O)CCC(=O)N3CCN(c4cccc(Cl)c4)CC3)ccc21	·	·	i	i
O=S1(=O)N=C(Oc2ccccc2-c2ccccc2)c2ccccc21	·	·	?	i
COc1ccc(C(=O)/C=C/C(=O)N(CC(=O)NC2CCCCC2)CC2CCCO2)c(O)c1 (stereo unspecified)	?	-22%	?	?
CCN1CCN(Cc2ccc(NC(=O)c3cc(NC(=O)c4cncc(-c5cccs5)c4)cc(OC)c3)cc2C(F)(F)F)CC1	18µM*	?	18µM*!	?
Cc1ccc(C(=O)CSC2=C(C#N)C(c3ccco3)C3=C(CC(C)(C)CC3=O)N2)cc1 (stereo unspecified)	?	-30%	i	?
CCSc1nnc([C@H](Cc2ccccc2)NC(=O)OC(C)(C)C)o1	-14%	3%	16µM*	i
